This is an account of results in PubChem BioAssay (NCATS).

Unmarked numbers belong to inactive results. Active and inactive are the calls of the source. Calls come from the whole dose curve; as a rule, active = well fitted curve in the direction sought with a large enough effect; inactive = no such curve, though single readings can be large or run the other way.

Alpha-galactosidase (Coffea arabica), sequence (Q42656 whole entry, looked up): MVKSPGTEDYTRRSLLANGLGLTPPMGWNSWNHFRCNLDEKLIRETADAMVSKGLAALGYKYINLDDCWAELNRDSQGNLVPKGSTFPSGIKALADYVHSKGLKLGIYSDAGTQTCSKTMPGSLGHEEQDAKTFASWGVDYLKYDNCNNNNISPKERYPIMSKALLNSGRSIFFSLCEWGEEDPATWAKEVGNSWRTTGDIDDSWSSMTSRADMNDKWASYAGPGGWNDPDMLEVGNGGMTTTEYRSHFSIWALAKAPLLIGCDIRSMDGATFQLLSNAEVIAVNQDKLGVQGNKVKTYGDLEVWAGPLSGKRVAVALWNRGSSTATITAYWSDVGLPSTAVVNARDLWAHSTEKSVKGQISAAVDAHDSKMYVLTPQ

This experiment has as its target Alpha-galactosidase (Coffea arabica) (UniProt Q42656). Nature of the experiment: Counterscreen for Glucocerebrosidase Inhibitors: qHTS Assay for Coffee Bean alpha-Galactosidase at pH 5.9 (AID 998).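 Note: plate controls were uninhibited enzyme for no effect and no-enzyme basal signal for full effect.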 Particulars: coffee bean alpha-galactosidase enzyme assay; series mostly up to 76.9 µM; activity, negative = inhibition: at the top concentration. Summed up:
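In 50 mM citric acid pH 5.9 with 0.005% Tween-20, coffee bean enzyme hydrolyses 80 uM 4-MU alpha-D-galactopyranoside over 20 min at RT. Activity is normalized to controls; AC50 comes from Hill-modelled concentration-response data.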
As to `CNCCCC1c2ccccc2C=Cc2ccccc21`, the “activity, negative = inhibition” value was -2.52%. The same measure, in the same setting: for `CC1(C)NC(=O)N(c2ccc([N+](=O)[O-])c(C(F)(F)F)c2)C1=O` the value was -0.355%; for `O=C1CCc2cc(OCCCCc3nnnn3C3CCCCC3)ccc2N1`, -0.37%; for `O=C(c1ccc(OCCN2CCCCC2)cc1)c1c(-c2ccc(O)cc2)sc2cc(O)ccc12`, -1.15%. Same read-out and setting: as for `CN[C@H]1CC[C@@H](c2ccc(Cl)c(Cl)c2)c2ccccc21`, the figure is -2.76%; as for `Cc1cnc(C(=O)NCCc2ccc(S(=O)(=O)NC(=O)NC3CCCCC3)cc2)cn1`, 2.11%; as for `CN/C(=C\[N+](=O)[O-])NCCSCc1ccc(CN(C)C)o1`, 1.63%. On the same count and under the same terms, as for `CCCN(CCC)CCc1cccc2c1CC(=O)N2`, the figure is -1.02%; as for `CN(Cc1cnc2nc(N)nc(N)c2n1)c1ccc(C(=O)N[C@@H](CCC(=O)O)C(=O)O)cc1`, -1.75%; as for `CN1CCN(CCCN2c3ccccc3Sc3ccc(Cl)cc32)CC1`, -2.65%. Turning to `COC(=O)[C@H]1[C@H]2C[C@@H]3c4[nH]c5cc(OC)ccc5c4CCN3C[C@H]2C[C@@H](OC(=O)c2cc(OC)c(OC)c(OC)c2)[C@@H]1OC`, the “activity, negative = inhibition” value is -7.19%. Same read-out and setting: as for `NNc1nncc2ccccc12`, the figure is 4.09%. As to `Cc1ccccc1N1C(=O)c2cc(S(N)(=O)=O)c(Cl)cc2NC1C` (stereo not given), the “activity, negative = inhibition” value was 1.43%.

Take `O=C(C1CCCCC1)N1CC(=O)N2CCc3ccccc3C2C1` (stereo not given): the “activity, negative = inhibition” value was 0.743%. Same read-out and setting: for `O=NN(CCCl)C(=O)NCCCl` the value was 3.94%; for `Nc1nc2c(ncn2COCCO)c(=O)[nH]1`, 1.73%; for `CCOC(=O)N1CCC(=C2c3ccc(Cl)cc3CCc3cccnc32)CC1`, -1.36%. The same measure, in the same setting: for `Cn1cnc([N+](=O)[O-])c1Sc1ncnc2nc[nH]c12` the value was -0.0624%; for `Cc1cn[nH]c1`, -0.991%; for `CN(C)CC/C=C1\c2ccccc2COc2ccccc21`, 1.05%.

Regarding `N[C@@H]1CONC1=O`, the outcome was inactive.

Turning to `CN1CCC(=C2c3ccccc3C=Cc3ccccc32)CC1`, the “activity, negative = inhibition” value was -5.55%. Same read-out and setting: for `CC(=O)N[C@@H](CS)C(=O)O` the value was -0.69%; for `OCCN1CCN(CCCN2c3ccccc3Sc3ccc(Cl)cc32)CC1`, 0.319%.

`CN1CCN(CCCN2c3ccccc3Sc3ccc(C(F)(F)F)cc32)CC1`: the “activity, negative = inhibition” value was -3.08%. On to `CN(C)CCCN1c2ccccc2Sc2ccc(Cl)cc21`, for which the “activity, negative = inhibition” value was -4.62%. On the same count and under the same terms, as for `CN1CCN(C2=Nc3ccccc3Oc3ccc(Cl)cc32)CC1`, the figure is -3.13%; as for `CC1=NS(=O)(=O)c2cc(Cl)ccc2N1`, -2.12%. On the same count and under the same terms, for `CCCNC(=O)NS(=O)(=O)c1ccc(Cl)cc1` the value was -1.77%. Same read-out and setting: for `Fc1ccc([C@@H]2CCNC[C@H]2COc2ccc3c(c2)OCO3)cc1` the value was -3.4%. As to `O=C1c2c(O)ccc(O)c2C(=O)c2c(NCCNCCO)ccc(NCCNCCO)c21`, the “activity, negative = inhibition” value was -0.938%.

In the case of `CCN(CC)C(=S)SSC(=S)N(CC)CC`, the “activity, negative = inhibition” value was -1.92%. On to `CN(C)CCC=C1c2ccccc2C=Cc2ccccc21`, for which the “activity, negative = inhibition” value was -4.3%. The same measure, in the same setting: as for `Nc1ncn([C@@H]2O[C@H](CO)[C@@H](O)[C@H]2O)c(=O)n1`, the figure is -2.25%. Consider `NC[C@H](O)c1ccc(O)c(O)c1`, for which the result was inactive.
